# Assay results published in PubChem BioAssay.
# The source made the active and inactive calls.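 The calls were made as follows: active = normalized viability below 100% at a tested concentration; inactive = the rest.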
# Assay: ovarian cancer cell viability with rucaparib, profiling panel, oncology-focused library, rucaparib conditional (AID 1508598)
# Conditions: patient-derived ovarian cancer cells, CellTiter-Glo viability, 144 h; at 0.313 µM; OCI-C5x cells; with rucaparib 10 µM; active compounds read low; 100% = cells with rucaparib alone
row,Structure (SMILES),viability
1,CC(C)[C@@]12O[C@@H]1[C@@H]1O[C@]13[C@]1(O[C@@H]1C[C@@H]1C4=C(CC[C@@]13C)C(=O)OC4)[C@@H]2O,9.16% (active)
2,C/C(=C\c1csc(C)n1)[C@H]1C[C@@H]2O[C@]2(C)CCC[C@H](C)[C@H](O)[C@@H](C)C(=O)C(C)(C)[C@H](O)CC(=O)O1,40.6% (active)
3,C/C(=C\c1csc(C)n1)[C@H]1C[C@@H]2O[C@@H]2CCC[C@H](C)[C@H](O)[C@@H](C)C(=O)C(C)(C)[C@H](O)CC(=O)O1,29.6% (active)

# Same assay, conditions: patient-derived ovarian cancer cells, CellTiter-Glo viability, 144 h; at 0.313 µM; OCI-C5x cells; without rucaparib; active compounds read low
row,Structure (SMILES),viability
1,CC(C)[C@@]12O[C@@H]1[C@@H]1O[C@]13[C@]1(O[C@@H]1C[C@@H]1C4=C(CC[C@@]13C)C(=O)OC4)[C@@H]2O,10.5% (active)
2,C/C(=C\c1csc(C)n1)[C@H]1C[C@@H]2O[C@]2(C)CCC[C@H](C)[C@H](O)[C@@H](C)C(=O)C(C)(C)[C@H](O)CC(=O)O1,35.3% (active)
3,C/C(=C\c1csc(C)n1)[C@H]1C[C@@H]2O[C@@H]2CCC[C@H](C)[C@H](O)[C@@H](C)C(=O)C(C)(C)[C@H](O)CC(=O)O1,24% (active)

# Same assay, conditions: patient-derived ovarian cancer cells, CellTiter-Glo viability, 144 h; at 0.313 µM; OCI-P5x cells; with rucaparib 20 µM; active compounds read low; 100% = cells with rucaparib alone
row,Structure (SMILES),viability
1,CC(C)[C@@]12O[C@@H]1[C@@H]1O[C@]13[C@]1(O[C@@H]1C[C@@H]1C4=C(CC[C@@]13C)C(=O)OC4)[C@@H]2O,12.1% (active)
2,C/C(=C\c1csc(C)n1)[C@H]1C[C@@H]2O[C@]2(C)CCC[C@H](C)[C@H](O)[C@@H](C)C(=O)C(C)(C)[C@H](O)CC(=O)O1,44.8% (active)
3,C/C(=C\c1csc(C)n1)[C@H]1C[C@@H]2O[C@@H]2CCC[C@H](C)[C@H](O)[C@@H](C)C(=O)C(C)(C)[C@H](O)CC(=O)O1,46.5% (active)

# Same assay, conditions: patient-derived ovarian cancer cells, CellTiter-Glo viability, 144 h; at 0.313 µM; OCI-P5x cells; without rucaparib; active compounds read low
row,Structure (SMILES),viability
1,CC(C)[C@@]12O[C@@H]1[C@@H]1O[C@]13[C@]1(O[C@@H]1C[C@@H]1C4=C(CC[C@@]13C)C(=O)OC4)[C@@H]2O,8.22% (active)
2,C/C(=C\c1csc(C)n1)[C@H]1C[C@@H]2O[C@]2(C)CCC[C@H](C)[C@H](O)[C@@H](C)C(=O)C(C)(C)[C@H](O)CC(=O)O1,15.9% (active)
3,C/C(=C\c1csc(C)n1)[C@H]1C[C@@H]2O[C@@H]2CCC[C@H](C)[C@H](O)[C@@H](C)C(=O)C(C)(C)[C@H](O)CC(=O)O1,15.9% (active)

# Same assay, conditions: patient-derived ovarian cancer cells, CellTiter-Glo viability, 144 h; at 1.25 µM; OCI-C5x cells; with rucaparib 10 µM; active compounds read low; 100% = cells with rucaparib alone
row,Structure (SMILES),viability
1,CC(C)[C@@]12O[C@@H]1[C@@H]1O[C@]13[C@]1(O[C@@H]1C[C@@H]1C4=C(CC[C@@]13C)C(=O)OC4)[C@@H]2O,9.48% (active)
2,C/C(=C\c1csc(C)n1)[C@H]1C[C@@H]2O[C@]2(C)CCC[C@H](C)[C@H](O)[C@@H](C)C(=O)C(C)(C)[C@H](O)CC(=O)O1,45.2% (active)
3,C/C(=C\c1csc(C)n1)[C@H]1C[C@@H]2O[C@@H]2CCC[C@H](C)[C@H](O)[C@@H](C)C(=O)C(C)(C)[C@H](O)CC(=O)O1,25.2% (active)

# Same assay, conditions: patient-derived ovarian cancer cells, CellTiter-Glo viability, 144 h; at 1.25 µM; OCI-C5x cells; without rucaparib; active compounds read low
row,Structure (SMILES),viability
1,CC(C)[C@@]12O[C@@H]1[C@@H]1O[C@]13[C@]1(O[C@@H]1C[C@@H]1C4=C(CC[C@@]13C)C(=O)OC4)[C@@H]2O,10% (active)
2,C/C(=C\c1csc(C)n1)[C@H]1C[C@@H]2O[C@]2(C)CCC[C@H](C)[C@H](O)[C@@H](C)C(=O)C(C)(C)[C@H](O)CC(=O)O1,38.5% (active)
3,C/C(=C\c1csc(C)n1)[C@H]1C[C@@H]2O[C@@H]2CCC[C@H](C)[C@H](O)[C@@H](C)C(=O)C(C)(C)[C@H](O)CC(=O)O1,24.3% (active)

# Same assay, conditions: patient-derived ovarian cancer cells, CellTiter-Glo viability, 144 h; at 1.25 µM; OCI-P5x cells; with rucaparib 20 µM; active compounds read low; 100% = cells with rucaparib alone
row,Structure (SMILES),viability
1,CC(C)[C@@]12O[C@@H]1[C@@H]1O[C@]13[C@]1(O[C@@H]1C[C@@H]1C4=C(CC[C@@]13C)C(=O)OC4)[C@@H]2O,9.34% (active)
2,C/C(=C\c1csc(C)n1)[C@H]1C[C@@H]2O[C@]2(C)CCC[C@H](C)[C@H](O)[C@@H](C)C(=O)C(C)(C)[C@H](O)CC(=O)O1,39.6% (active)
3,C/C(=C\c1csc(C)n1)[C@H]1C[C@@H]2O[C@@H]2CCC[C@H](C)[C@H](O)[C@@H](C)C(=O)C(C)(C)[C@H](O)CC(=O)O1,46.3% (active)

# Same assay, conditions: patient-derived ovarian cancer cells, CellTiter-Glo viability, 144 h; at 1.25 µM; OCI-P5x cells; without rucaparib; active compounds read low
row,Structure (SMILES),viability
1,CC(C)[C@@]12O[C@@H]1[C@@H]1O[C@]13[C@]1(O[C@@H]1C[C@@H]1C4=C(CC[C@@]13C)C(=O)OC4)[C@@H]2O,8.5% (active)
2,C/C(=C\c1csc(C)n1)[C@H]1C[C@@H]2O[C@]2(C)CCC[C@H](C)[C@H](O)[C@@H](C)C(=O)C(C)(C)[C@H](O)CC(=O)O1,16.1% (active)
3,C/C(=C\c1csc(C)n1)[C@H]1C[C@@H]2O[C@@H]2CCC[C@H](C)[C@H](O)[C@@H](C)C(=O)C(C)(C)[C@H](O)CC(=O)O1,14.6% (active)

# Same assay, conditions: patient-derived ovarian cancer cells, CellTiter-Glo viability, 144 h; at 5 µM; OCI-C5x cells; with rucaparib 10 µM; active compounds read low; 100% = cells with rucaparib alone
row,Structure (SMILES),viability
1,CC(C)[C@@]12O[C@@H]1[C@@H]1O[C@]13[C@]1(O[C@@H]1C[C@@H]1C4=C(CC[C@@]13C)C(=O)OC4)[C@@H]2O,9.2% (active)
2,C/C(=C\c1csc(C)n1)[C@H]1C[C@@H]2O[C@]2(C)CCC[C@H](C)[C@H](O)[C@@H](C)C(=O)C(C)(C)[C@H](O)CC(=O)O1,45.4% (active)
3,C/C(=C\c1csc(C)n1)[C@H]1C[C@@H]2O[C@@H]2CCC[C@H](C)[C@H](O)[C@@H](C)C(=O)C(C)(C)[C@H](O)CC(=O)O1,52.3% (active)
